In the antibiotic and cytotoxicity screens of Wong et al. (2023):
In all, about 39,000 compounds went through this assay and about 3,300 (8.5%) were called active. Shown is part of a subset that was picked to be rich in actives.

Tested on: HepG2
Test: cytotoxicity call (relative viability < 0.9)
Settings: 10 µM

| Compound | cytotoxicity call |
| --- | --- |
| Cc1csc2sc(/C=N/Cc3cccs3)c(C)c12 | active |
| C[C@@H]1CN([C@@H](C)CO)C(=O)c2cc(C#Cc3ccccc3)cnc2O[C@@H]1CN(C)C(=O)CCN1CCCCC1 | inactive |
| C=CCC[C@@H](Cc1ccc(F)cc1)C(=O)OC[C@@H](Cc1ccccc1)NC(=O)[C@H](CC=C)CC(=O)N[C@@H](CO)Cc1ccccc1 | inactive |
| CC(=O)Oc1ccccc1C(=O)Nc1ncc([N+](=O)[O-])s1 | active |
| C[C@@H]1CN([C@H](C)CO)C(=O)Cc2cc(NC(=O)CCCN(C)C)ccc2O[C@H]1CN(C)Cc1ccc(Oc2ccccc2)cc1 | active |
| C[C@@H]1CCCCO[C@@H](CN(C)C(=O)Nc2ccc(F)cc2)[C@H](C)CN([C@@H](C)CO)C(=O)c2cc(NS(=O)(=O)c3ccc(Cl)cc3)ccc2O1 | inactive |
| C[C@@H]1CN([C@@H](C)CO)C(=O)c2cc(C#CCc3ccccc3)cnc2O[C@H]1CN(C)CC1CCOCC1 | inactive |
| C[C@H](CO)N1C[C@H](C)[C@@H](CN(C)Cc2ccc(Cl)c(Cl)c2)Oc2ccc(NS(=O)(=O)c3ccccc3)cc2C1=O | inactive |
| C[C@@H]1CN([C@@H](C)CO)C(=O)Cc2cc(NC(=O)Nc3ccc(F)cc3)ccc2O[C@H]1CN(C)CC1CCCCC1 | inactive |
| COc1ccc(NC(=O)Nc2ccc3c(c2)C(=O)N([C@H](C)CO)C[C@@H](C)[C@H](CN(C)Cc2ccccc2)OCCCC[C@@H](C)O3)cc1 | active |
| COc1ccc(S(=O)(=O)Nc2ccc3c(c2)C(=O)N([C@@H](C)CO)C[C@@H](C)[C@@H](CN(C)Cc2ccc(C(F)(F)F)cc2)OCCCC[C@H](C)O3)cc1 | inactive |
| C[C@@H]1CN([C@@H](C)CO)C(=O)c2cc(NS(=O)(=O)c3ccc(F)cc3)ccc2O[C@@H](C)CCCCO[C@@H]1CN(C)S(=O)(=O)c1ccc(Cl)cc1 | inactive |
| COc1ccc(NC(=O)Nc2ccc3c(c2)CC(=O)N([C@H](C)CO)C[C@H](C)[C@H](CN(C)Cc2ccc(C(F)(F)F)cc2)O3)cc1 | active |
| CN(C)c1cc(CNCC(C)(C)C)c(O)c2c1C[C@H]1C[C@H]3[C@H](N(C)C)C(=O)[C@H](C(N)=O)C(=O)[C@@]3(O)C(=O)[C@@H]1C2=O | inactive |
| C[C@@H]1CCCCO[C@H](CN(C)Cc2ccc(C(F)(F)F)cc2)[C@@H](C)CN([C@@H](C)CO)C(=O)c2cc(NC(=O)Nc3ccc(C(F)(F)F)cc3)ccc2O1 | inactive |
| C[C@@H]1CCCCO[C@@H](CN(C)CC2CCCCC2)[C@@H](C)CN([C@@H](C)CO)C(=O)c2cc(NS(=O)(=O)c3ccc(F)cc3)ccc2O1 | inactive |
| COc1cccc(NC(=O)N(C)C[C@H]2Oc3cc(C#CC4(O)CCCC4)ccc3S(=O)(=O)N([C@@H](C)CO)C[C@@H]2C)c1 | inactive |
| O=C(C[C@H]1C=C[C@H](NC(=O)C2CC2)[C@H](CO)O1)NCCCN1CCOCC1 | inactive |
| O=C(C[C@H]1CC[C@@H]2[C@H](COC[C@@H](O)CN2C(=O)c2ccncc2)O1)NC1CCC1 | inactive |
| Cc1ccc(Oc2ccc(CN)cc2)cc1 | active |
| Cc1noc(C)c1S(=O)(=O)Nc1ccc2c(c1)C(=O)N([C@H](C)CO)C[C@H](C)[C@H](CN(C)Cc1ccc(C(F)(F)F)cc1)OCCCC[C@H](C)O2 | inactive |
| COc1cc(S(C)(=O)=O)ccc1Nc1nc2ccc(-c3ccc(NC(=O)[C@H](C)c4ccc(F)cc4)cc3)cn2n1 | inactive |
| C[C@@H]1CCCCO[C@H](CN(C)C(=O)Nc2cccc3ccccc23)[C@@H](C)CN([C@H](C)CO)C(=O)c2cc(NC(=O)Nc3cccc4ccccc34)ccc2O1 | inactive |

| Compound | cytotoxicity call |
| --- | --- |
| COc1ccc(S(=O)(=O)N[C@H]2CC[C@H](CC(=O)N3CCC(Cc4ccccc4)CC3)O[C@@H]2CO)cc1 | inactive |
| Cc1ccc(S(=O)(=O)N(C)C[C@H]2OCCCC[C@H](C)Oc3ccc(NS(=O)(=O)c4ccc(F)cc4)cc3C(=O)N([C@H](C)CO)C[C@@H]2C)cc1 | inactive |
| COc1ccc2nc(Cl)sc2c1 | inactive |
| COC(=O)C1=C(C)NC(C)=C(C(=O)OC)C1 | inactive |
| Nc1nc(=O)c2ncn(CCC(CO)CO)c2[nH]1 | inactive |
| CNCc1cc(C)nn1C | inactive |
| Cc1cc(C(=O)Nc2cccc3c2O[C@H](CN(C)S(=O)(=O)c2c(C)noc2C)[C@H](C)CN([C@@H](C)CO)C3=O)n(C)n1 | inactive |
| C[C@@H]1CN([C@H](C)CO)C(=O)c2ccccc2-c2ccccc2CO[C@H]1CN(C)C(=O)Nc1cccc(Cl)c1Cl | inactive |
| C[C@H](CO)N1C[C@H](C)[C@@H](CN(C)C(=O)Nc2ccc(C(F)(F)F)cc2)OCCCC[C@H](C)Oc2ccc(NS(=O)(=O)c3ccccc3)cc2C1=O | inactive |
| Cc1ccc(S(=O)(=O)N2C[C@H](O)COC[C@H]3O[C@H](CC(=O)NCc4ccc(Cl)c(Cl)c4)CC[C@@H]32)cc1 | inactive |
| Cc1ccc(S(=O)(=O)Nc2ccc3c(c2)C(=O)N([C@H](C)CO)C[C@@H](C)[C@@H](CN(C)Cc2ccc4c(c2)OCO4)OCCCC[C@@H](C)O3)cc1 | active |
| C[C@H](CO)N1C[C@H](C)[C@H](CN(C)S(=O)(=O)c2ccc(Cl)cc2)Oc2ccc(NS(C)(=O)=O)cc2CC1=O | inactive |
| C[C@@H]1CN([C@H](C)CO)S(=O)(=O)c2ccc(-c3cncnc3)cc2O[C@@H]1CN(C)C(=O)CN(C)C | inactive |
| C[C@@H]1CN([C@H](C)CO)C(=O)c2cccc(NS(=O)(=O)c3ccc(Cl)cc3)c2O[C@@H]1CN(C)Cc1ccc(C(=O)Nc2ccccc2N)cc1 | inactive |
| COc1ccc(S(=O)(=O)Nc2ccc3c(c2)C(=O)N([C@@H](C)CO)C[C@H](C)[C@H](CN(C)C(=O)NC(C)C)O3)cc1 | inactive |
| COC(=O)C[C@H]1O[C@]2(C(=O)N(Cc3ccccc3)c3ccc(I)cc32)[C@@H](C)[C@@H]1[Si](C)(C)c1ccc(OC)cc1 | inactive |
| C[C@H](CO)N1C[C@H](C)[C@@H](CN(C)Cc2ccc(Cl)c(Cl)c2)OCCCC[C@H](C)Oc2ccc(NC(=O)Nc3ccc(C(F)(F)F)cc3)cc2C1=O | active |
| C[C@@H]1CN([C@@H](C)CO)C(=O)c2cccc(NC(=O)c3ccc(-c4nccs4)cc3)c2O[C@@H]1CN(C)Cc1ccc(-c2ccccc2)cc1 | active |
| CCCNC(=O)N1C[C@]2(CCN(CC2)S(=O)(=O)c2ccc(cc2)OC)c2c(n(c3cc(ccc23)OC)C)[C@H]1CO | inactive |
| C[C@@H]1CN([C@@H](C)CO)C(=O)c2cc(NS(C)(=O)=O)ccc2O[C@@H](C)CCCCO[C@@H]1CN(C)C(=O)CCCN(C)C | inactive |
| C[C@@H]1CN([C@@H](C)CO)C(=O)Cc2cc(NC(=O)Nc3ccc(F)cc3)ccc2O[C@@H]1CN(C)CC1CCCCC1 | active |
| Cc1noc(C)c1S(=O)(=O)N(C)C[C@H]1Oc2ccc(NC(=O)CCC(F)(F)F)cc2CC(=O)N([C@@H](C)CO)C[C@@H]1C | inactive |
